PubChem BioAssay (EPA / NIEHS)
Inconclusive results are not listed. Active and inactive are the calls of the source. Rule for the calls, unless noted: active = hit-call score of the fitted dose curve at least 0.9, where 1 is the maximum; inactive = score below 0.9.

Columns and labels:
[1] = ACEA_ER_80hr: ACEA Biosciences xCELLigence Real-Time Cell Analysis on Estrogen Receptor Agonism for Proliferation (AID 2282667; active = hit-call score of the fitted dose curve at least 0.9, where 1 is the maximum); details: T47D proliferation, impedance (xCELLigence), 80 h
In short: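 Real-time electrical impedance tracked growth of the human breast line T47D, with the 80 h post-dosing value used. Dosing spanned eight 1:4 steps down from a 100 uM final top concentration, run in duplicate.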

[2] = APR_HepG2_CellCycleArrest_24hr: Apredica 24-hour HepG2 Assay for Cell Cycle Arrest (AID 2282905); details: imaging, actives raise or lower the signal;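 note: cell cycle arrest scored as ratio of 2N to 4N nuclear DNA content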
In short: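 Compounds at 0.39–200 uM (0.5% DMSO) for 24 h, then fixed and Hoechst 33342 stained. Cell-cycle analysis of nuclear DNA content by high-content imaging, fitted bidirectionally versus DMSO.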

[3] = APR_HepG2_NuclearSize_24hr: Apredica 24-hour HepG2 Assay for Nuclear Size (AID 2282907); details: high-content imaging, actives raise or lower the signal
In short: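 HepG2 cells exposed 24 h to compounds at 0.39–200 uM (0.5% DMSO), fixed, Hoechst 33342 stained and imaged at 20x; nuclear diameter measured by automated image analysis, fitted bidirectionally against DMSO controls.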

[4] = APR_HepG2_CellLoss_24hr: Apredica 24-hour HepG2 Assay for Cell Loss (AID 2282908); details: high-content imaging;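 for AC50: fit in both directions so a hit may be cell loss or gain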
In short: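 HepG2 cells exposed 24 hr to 0.39–200 uM compound in duplicate at 0.5% v/v final DMSO. Cells fixed in 3.7% formaldehyde and Hoechst 33342-stained. Cell number came from nuclear imaging at 20x. Bidirectional fit versus DMSO.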

[5] = APR_HepG2_MicrotubuleCSK_24hr: Apredica 24-hour HepG2 Assay for Microtubule CSK Stabilty (AID 2282909); details: HepG2 microtubule cytoskeleton imaging, actives raise or lower the signal
In short: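 HepG2 cells were treated 24 hr with compound at 0.39–200 uM in duplicate (0.5% DMSO final), then fixed and permeabilized. Alpha-tubulin immunofluorescence was imaged by high-content microscopy, with bidirectional fitting against DMSO and taxol as positive control.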

[6] = APR_HepG2_MitoticArrest_24hr: Apredica 24-hour HepG2 Assay for Mitotic Arrest (AID 2282910); details: high-content imaging, actives raise or lower the signal
In short: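 HepG2 human liver cells were exposed to compounds at 0.39–200 uM (10 concentrations, duplicate) in 0.5% v/v DMSO for 24 hr, then fixed and immunostained for phospho-histone H3 with Hoechst 33342. Mitotic arrest came from HCS fluorescent imaging, fitted bidirectionally against DMSO.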

[7] = APR_HepG2_MitoMembPot_24hr: Apredica 24-hour HepG2 Assay for Mitochondrial Membrane Potential (AID 2282911); details: imaging, actives raise or lower the signal
In short: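 Cells are dosed for 24 hr across 0.39 to 200 uM with solvent held at 0.5% DMSO. They are then stained with 250 nM MitoTracker Red CMXRos for 30 min, fixed in 3.7% formaldehyde and imaged.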

[8] = APR_HepG2_MitoMass_24hr: Apredica 24-hour HepG2 Assay for Mitochondrial Mass (AID 2282912); details: high-content imaging, actives raise or lower the signal
In short: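 HepG2 cells exposed 24 hr to 0.39–200 uM compound, 0.5% v/v DMSO, in duplicate. Stained before fixation with 250 nM MitoTracker Red CMXRos for 30 min, then imaged at 20x with Hoechst nuclei. Fitted in both directions against DMSO.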

[9] = APR_HepG2_p53Act_24hr: Apredica 24-hour HepG2 Assay for p53 Activation (AID 2282913); details: high-content imaging, actives raise or lower the signal;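 note: p53 protein immunofluorescence averaged per cell in HepG2 with Hoechst nuclei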
In short: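 Human HepG2 liver cells; 24 hr cpd treatment, 0.39–200 uM, 0.5% DMSO final. Fixed in 3.7% formaldehyde, permeabilized with 0.5% Triton X-100, stained with anti-p53/Cy5 plus Hoechst 33342. Six images per well at 20x; gain or loss vs DMSO.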

[10] = APR_HepG2_CellCycleArrest_72hr: Apredica 72-hour HepG2 Assay for Cell Cycle Arrest (AID 2282914); details: high-content imaging, actives raise or lower the signal
In short: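 Read-out is Hoechst-stained nuclear DNA content measured by automated fluorescence imaging (20x, six images per well), fitted in both directions relative to DMSO. Human HepG2 liver cells received 0.39–200 uM compound for 72 hr at 0.5% v/v DMSO.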

Measured: AC50

COc1cc2c(c(OC)c1OC)-c1ccc(OC)c(=O)cc1[C@@H](NC(C)=O)CC2
active: [2] 0.0391 µM | [4] 0.0447 µM | [6] 0.0382 µM
not listed: [9] | [10]
inactive: all other assays above

S=P(N1CC1)(N1CC1)N1CC1
inactive: [1]

OCCC(F)(F)C(F)(F)C(F)(F)C(F)(F)F
inactive: [1]

CCc1ccc(O)c(C(C)(C)C)c1
active: [2] 98.1 µM | [4] 83.8 µM | [5] 80.7 µM | [6] 101 µM | [7] 86.2 µM | [8] 105 µM
inactive: [1] | [3] | [9]

CC(C)CC(C)O (centres undefined)
not listed: [9] | [10]
inactive: all other assays above

OCc1c[nH]c2ccccc12
inactive: [1]

FC(F)=C(F)C(F)(F)C(F)(F)C(F)(F)C(F)(F)C(F)(F)C(F)(F)F
inactive: [1]

OCC(CO)(CO)CO
not listed: [9] | [10]
inactive: all other assays above

FC(F)(F)C(F)(F)C(F)(F)C(F)(F)C(F)(F)C(F)(F)I
inactive: [1]

c1ccc(C(O[C@@H]2CCCN(CCc3ccc4c(c3)OCO4)C2)c2ccccc2)cc1
inactive: [1] | [3] | [7]
active: [2] 83.5 µM | [4] 99.9 µM | [5] 88.3 µM | [6] 96.3 µM | [8] 100 µM | [9] 103 µM

O=C(O)CO
inactive: [1]

CCCCCCCCCCCCCCO
inactive: [1] | [3] | [7]
active: [2] 162 µM | [4] 98.1 µM | [5] 107 µM | [6] 99.3 µM | [8] 106 µM | [9] 95.8 µM

FC(F)(F)COC(OCC(F)(F)F)OCC(F)(F)F
inactive: [1]

OC(O)(C(F)C(O)(O)C(F)(F)F)C(F)(F)F
inactive: [1]

CC(C)C(=O)Nc1ccc([N+](=O)[O-])c(C(F)(F)F)c1
active: [1] 80.5 µM | [2] 71 µM | [4] 44.4 µM | [6] 62.8 µM | [8] 92.2 µM
inactive: [3] | [5] | [7]

CCN(CC)C(=S)SSC(=S)N(CC)CC
active: [4] 50.6 µM | [5] 78.9 µM | [6] 25.2 µM | [8] 26.1 µM | [9] 4.83 µM
inactive: [1] | [2] | [3] | [7]

O=S(=O)(O)CCC(F)(F)C(F)(F)C(F)(F)C(F)(F)C(F)(F)C(F)(F)F
inactive: [1]

CCCC(CCC)C(=O)O
not listed: [9] | [10]
inactive: all other assays above

NCC(F)(F)C(F)(F)C(F)(F)C(F)(F)F
inactive: [1]

c1ccc2c(c1)-c1cccc3c1c-2cc1ccccc13
inactive: [1] | [2] | [3] | [5]
active: [4] 5.87 µM | [6] 15.5 µM | [7] 70.4 µM | [8] 8.67 µM

Cc1nccn1-c1ccc(Sc2cccc(C3(C(N)=O)CCOCC3)c2)cc1
active: [1] 0.782 µM | [4] 3.13 µM | [8] 19.8 µM
not listed: [9] | [10]
inactive: all other assays above

Cn1cc[nH]c1=S
not listed: [10]
inactive: all other assays above

FC(F)C(F)(F)COCC1CO1 (centres undefined)
inactive: [1]

C[Si](C)(C)C(F)(F)C(F)(F)C(F)(F)F
inactive: [1]

O=C(N[C@H](CO)[C@H](O)c1ccc([N+](=O)[O-])cc1)C(Cl)Cl
inactive: [1]

O=C(Cl)C(F)(F)C(F)(F)C(F)(F)C(=O)Cl
inactive: [1]

Cc1cccc(O)c1C
inactive: [1]

O=C(O)c1cccc(C[C@@H]2COc3ccc(OCc4nc5cc(F)ccc5s4)cc3[C@@H]2O)c1
inactive: [1] | [3] | [5] | [7]
active: [2] 50.1 µM | [4] 53.9 µM | [6] 93.5 µM | [8] 156 µM | [9] 97.2 µM

C[C@@H](Oc1ccc(CNC(=O)c2cccnc2Oc2ccc3c(c2)OCO3)c(F)c1)C(=O)O
active: [7] 0.0391 µM
not listed: [6] | [9] | [10]
inactive: all other assays above

CC(=O)c1ccccc1
not listed: [10]
inactive: all other assays above

NC(=O)NN=Cc1ccc([N+](=O)[O-])o1
active: [1] 10.5 µM | [2] 81.4 µM | [4] 57.6 µM
not listed: [10]
inactive: all other assays above

C=CCc1cc(S(=O)(=O)c2ccc(O)c(CC=C)c2)ccc1O
active: [2] 32 µM | [4] 97.8 µM | [6] 51.5 µM | [8] 52.7 µM | [10] 33.7 µM
inactive: [1] | [3] | [5] | [7]

COS(C)(=O)=O
not listed: [6] | [9] | [10]
inactive: all other assays above

CCCCCOC(C)=O
not listed: [6] | [9] | [10]
inactive: all other assays above

CCCCN1C(=O)[C@@H]([C@H](O)C2CCCCC2)NC(=O)C12CCN(Cc1ccc(Oc3ccc(C(=O)O)cc3)cc1)CC2
active: [4] 48.3 µM
not listed: [6] | [10]
inactive: all other assays above

CCCOc1ccc(S(=O)(=O)N2CCN(CC)CC2)cc1-c1nc2c(CC)n(Cc3ccccn3)nc2c(=O)[nH]1
not listed: [9]
inactive: all other assays above

CCCCCCCC/C=C\CCCCCCCC(=O)OC[C@@H](O)[C@H]1OC[C@H](O)[C@H]1O
inactive: all assays above

CCn1nc(C)c2c1C(=O)NCC(c1ccc(O)cc1)=N2
inactive: all assays above

O=C(NO)C1(NS(=O)(=O)c2ccc(Oc3ccc(F)cc3)cc2)CCOCC1
not listed: [9]
inactive: all other assays above

NC(=O)N(O)[C@@H]1COc2cc(OCc3ccccc3)ccc21
active: [7] 52.2 µM
not listed: [6] | [9] | [10]
inactive: all other assays above

O=C(O)c1cccc(C(=O)O)c1
not listed: [6] | [9] | [10]
inactive: all other assays above

OC(Cn1cncn1)(Cn1cncn1)c1ccc(F)cc1F
inactive: all assays above

CCCCCCCCCCCCCCCCOS(=O)(=O)O
not listed: [10]
inactive: all other assays above

O=C(O)[C@H](O)[C@@H](O)C(=O)O
not listed: [6] | [9] | [10]
inactive: all other assays above

CNC(C)=O
not listed: [6] | [9] | [10]
inactive: all other assays above

O=S1(=O)CCCO1
inactive: all assays above

O=S(=O)(O)c1ccc(N=Nc2c(O)ccc3cc(S(=O)(=O)O)ccc23)cc1
not listed: [6] | [9] | [10]
inactive: all other assays above

OC[C@H]1O[C@@H]2O[C@H]3[C@H](O)[C@@H](O)[C@@H](O[C@H]4[C@H](O)[C@@H](O)[C@@H](O[C@H]5[C@H](O)[C@@H](O)[C@@H](O[C@H]6[C@H](O)[C@@H](O)[C@@H](O[C@H]7[C@H](O)[C@@H](O)[C@@H](O[C@H]1[C@H](O)[C@H]2O)O[C@@H]7CO)O[C@@H]6CO)O[C@@H]5CO)O[C@@H]4CO)O[C@@H]3CO
not listed: [9]
inactive: all other assays above

CC1(C)C(=O)N(Cl)C(=O)N1Cl
not listed: [10]
inactive: all other assays above

Cc1ncc([C@@H](CCCCCCc2ccc3c(n2)NCCC3)CC(=O)O)cn1
active: [8] 0.18 µM
not listed: [6] | [9] | [10]
inactive: all other assays above

Cc1nc(-c2ccccn2)ncc1C(=O)Nn1cc(C)c2cc(F)ccc21
active: [2] 99.5 µM | [4] 88.7 µM | [7] 100 µM | [8] 108 µM
inactive: [1] | [3] | [5]

COCc1nnc(-c2ccc[n+]([O-])c2)n1-c1c(Cl)c(Cl)cc2[nH]c(=O)c(=O)[nH]c12
not listed: [9]
inactive: all other assays above
